According to publication PMC9911399, “Two distinct binding modes provide the RNA-binding protein RbFox with extraordinary sequence specificity”:
Residue numbers refer to the chain shown, from its start. Over roughly 16,000 sequences, “ka relative to ugcaugu” has its median near 0.096; the highest 2% begin near 0.35. Shown is part of a subset that was picked to be rich in the highest values.

T1: RBFOX1 RRM RbFoxmut (Fox-RRM*) (Homo sapiens, UniProt Q9NWB1 109-208, R118D;E147R;N151S;E152T)
T1 sequence: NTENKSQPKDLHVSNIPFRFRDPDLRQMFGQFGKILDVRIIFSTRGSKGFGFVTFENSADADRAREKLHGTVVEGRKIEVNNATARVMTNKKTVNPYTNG

B1: AGAAGCG (DNA:RNA)
RNA: GGGAGACCGGAAUUCAGAUUGUCCAGAAGCGUUAAAUCCCGUCGUAGCCACCA
DNA 1: CAATCTGAATTCCGGTCTCCC
DNA 2: TGGTGGCTACGACGGGATT
B2: CUCCUCC (DNA:RNA)
RNA: B1 RNA with A25C, G26U, A27C, A28C, G29U, G31C
DNA 1: CAATCTGAATTCCGGTCTCCC
DNA 2: TGGTGGCTACGACGGGATT
B3: CUGCAUC (DNA:RNA)
RNA: GGGAGACCGGAAUUCAGAUUGUCCCUGCAUCUUAAAUCCCGUCGUAGCCACCA
DNA 1: CAATCTGAATTCCGGTCTCCC
DNA 2: TGGTGGCTACGACGGGATT
B4: UGCAAUC (DNA:RNA)
RNA: B3 RNA with C25U, U26G, G27C, C28A
DNA 1: CAATCTGAATTCCGGTCTCCC
DNA 2: TGGTGGCTACGACGGGATT
B5: UGCAUCU (DNA:RNA)
RNA: B1 RNA with A25U, A27C, G29U, G31U
DNA 1: CAATCTGAATTCCGGTCTCCC
DNA 2: TGGTGGCTACGACGGGATT
B6: UGAAUCU (DNA:RNA)
RNA: B1 RNA with A25U, G29U, G31U
DNA 1: CAATCTGAATTCCGGTCTCCC
DNA 2: TGGTGGCTACGACGGGATT
B7: CUGCAGA (DNA:RNA)
RNA: B3 RNA with U30G, C31A
DNA 1: CAATCTGAATTCCGGTCTCCC
DNA 2: TGGTGGCTACGACGGGATT
B8: CCUGCAU (DNA:RNA)
RNA: B3 RNA with U26C, G27U, C28G, A29C, U30A, C31U
DNA 1: CAATCTGAATTCCGGTCTCCC
DNA 2: TGGTGGCTACGACGGGATT
B9: AGCAGCA (DNA:RNA)
RNA: B1 RNA with A27C, G31A
DNA 1: CAATCTGAATTCCGGTCTCCC
DNA 2: TGGTGGCTACGACGGGATT
B10: ACAAAUC (DNA:RNA)
RNA: B1 RNA with G26C, G29A, C30U, G31C
DNA 1: CAATCTGAATTCCGGTCTCCC
DNA 2: TGGTGGCTACGACGGGATT
B11: GUGGAUU (DNA:RNA)
RNA: B3 RNA with C25G, C28G, C31U
DNA 1: CAATCTGAATTCCGGTCTCCC
DNA 2: TGGTGGCTACGACGGGATT
B12: GCGUGGA (DNA:RNA)
RNA: B1 RNA with A25G, G26C, A27G, A28U, C30G, G31A
DNA 1: CAATCTGAATTCCGGTCTCCC
DNA 2: TGGTGGCTACGACGGGATT
B13: UUGGAUC (DNA:RNA)
RNA: B3 RNA with C25U, C28G
DNA 1: CAATCTGAATTCCGGTCTCCC
DNA 2: TGGTGGCTACGACGGGATT
B14: GUGGAUG (DNA:RNA)
RNA: B3 RNA with C25G, C28G, C31G
DNA 1: CAATCTGAATTCCGGTCTCCC
DNA 2: TGGTGGCTACGACGGGATT
B15: GUGGAGA (DNA:RNA)
RNA: B3 RNA with C25G, C28G, U30G, C31A
DNA 1: CAATCTGAATTCCGGTCTCCC
DNA 2: TGGTGGCTACGACGGGATT
B16: UUGGAUU (DNA:RNA)
RNA: B3 RNA with C25U, C28G, C31U
DNA 1: CAATCTGAATTCCGGTCTCCC
DNA 2: TGGTGGCTACGACGGGATT
B17: UUGGAGA (DNA:RNA)
RNA: B3 RNA with C25U, C28G, U30G, C31A
DNA 1: CAATCTGAATTCCGGTCTCCC
DNA 2: TGGTGGCTACGACGGGATT
B18: GUGGAUC (DNA:RNA)
RNA: B3 RNA with C25G, C28G
DNA 1: CAATCTGAATTCCGGTCTCCC
DNA 2: TGGTGGCTACGACGGGATT
B19: UUGGAUG (DNA:RNA)
RNA: B3 RNA with C25U, C28G, C31G
DNA 1: CAATCTGAATTCCGGTCTCCC
DNA 2: TGGTGGCTACGACGGGATT
B20: GGCCUAA (DNA:RNA)
RNA: B1 RNA with A25G, A27C, A28C, G29U, C30A, G31A
DNA 1: CAATCTGAATTCCGGTCTCCC
DNA 2: TGGTGGCTACGACGGGATT

Each binder was assayed against T1, RBFOX1 RRM RbFoxmut (Fox-RRM*) (assay: EMSA; HiTS-Eq, 1 nM pool, 10 min; buffer printed only for the single-RNA assays: 10 mM Tris pH 7.5, 150 mM NaCl, 3.4 mM EDTA, 0.001% NP-40, 30 C). Conditions: tags: His6 N-terminal (pET28a); label: 5' 32P.
Procedure, shortened: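 These values rest on relative association constants, computed from read-count changes of each RNA species versus the control reaction and normalised to the cognate motif. Reads came from free RNA recovered by 8% native PAGE after purified RbFox RRM (wild type or mutant) at increasing concentrations was equilibrated for 10 min in 50 µL with 1 nM of a 5′-radiolabelled pool with 7 randomized nucleotides and DNA-annealed flanks.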

Binder	binding signal
B1	0.107 KA relative to UGCAUGU
B2	0.0813 KA relative to UGCAUGU
B3	0.457 KA relative to UGCAUGU
B4	0.102 KA relative to UGCAUGU
B5	0.727 KA relative to UGCAUGU
B6	0.244 KA relative to UGCAUGU
B7	0.136 KA relative to UGCAUGU
B8	0.139 KA relative to UGCAUGU
B9	0.14 KA relative to UGCAUGU
B10	0.0702 KA relative to UGCAUGU
B11	0.1 KA relative to UGCAUGU
B12	0.092 KA relative to UGCAUGU
B13	0.321 KA relative to UGCAUGU
B14	1.04 KA relative to UGCAUGU
B15	0.118 KA relative to UGCAUGU
B16	0.106 KA relative to UGCAUGU
B17	0.0955 KA relative to UGCAUGU
B18	0.357 KA relative to UGCAUGU
B19	0.61 KA relative to UGCAUGU
B20	0.0594 KA relative to UGCAUGU
